According to PubChem BioAssay (EPA / NIEHS):
Results filed as inconclusive are left out. Activity calls are given as the source filed them. How the source made its calls, unless noted: active means hit-call score of the fitted dose curve at least 0.9, where 1 is the maximum; inactive means score below 0.9.

Experiments:
[1] = target: Oxysterols receptor LXR-alpha (Homo sapiens) (UniProt Q13133); assay: ATG_LXRa_TRANS: Attagene TRANS-FACTORIAL HepG2 Assay for human Liver X Receptor alpha (LXRa) (AID 2282980; active means hit-call score of the fitted dose curve at least 0.9, where 1 is the maximum); conditions: HepG2 Attagene TRANS reporter, LXRa transactivation
Summary of the method: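 Transfect HepG2 with GAL4-UAS multiplex reporter constructs (TRANS format, chimeric receptor-GAL4); treat 24 h; extract RNA, reverse-transcribe, PCR-amplify, FAM-label, HpaI-digest; resolve fragments by capillary electrophoresis. Upward response vs DMSO.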

[2] = target: Hepatocyte nuclear factor 4-alpha (Homo sapiens) (UniProt P41235); assay: ATG_HNF4a_TRANS: Attagene TRANS-FACTORIAL HepG2 Assay for human Hepatocyte Nuclear Factor 4 alpha (HNF4a) (AID 2282982; active means hit-call score of the fitted dose curve at least 0.9, where 1 is the maximum); conditions: HepG2 HNF4a transactivation reporter, mRNA readout
Summary of the method: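 Transfected HepG2 reporter cells are dosed for 24 h; reporter RNA is reverse-transcribed, amplified, fluorescently labelled and HpaI-digested before CE sizing. Positive-direction fit against DMSO.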

[3] = ATG_M_06_TRANS: Attagene TRANS-FACTORIAL HepG2 Assay for M06 Transcription Factor (Internal Marker) (AID 2282983; active means hit-call score of the fitted dose curve at least 0.9, where 1 is the maximum); conditions: HepG2 Attagene TRANS M06 internal marker reporter
Summary of the method: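 Transfect HepG2 with MRTUs → dose compounds 24 h → isolate RNA, oligo(dT) RT → PCR with reporter primers → 6-FAM primer extension → HpaI digest → CE fragment analysis. Positive direction vs DMSO.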

[4] = ATG_M_32_TRANS: Attagene TRANS-FACTORIAL HepG2 Assay for M32 Transcription Factor (Internal Marker) (AID 2282984; active means hit-call score of the fitted dose curve at least 0.9, where 1 is the maximum;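 further: transcript level of a background control reporter unit measured by RT-PCR and capillary electrophoresis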); conditions: HepG2 Attagene TRANS M32 internal marker reporter
Summary of the method: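 Using transiently transfected HepG2 cells exposed to test chemicals for 24 h, reporter transcripts are converted to labelled cDNA fragments and quantified by capillary electrophoresis. DMSO defines the activity baseline.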

[5] = target: Nuclear respiratory factor 1 (Homo sapiens) (UniProt Q16656); assay: ATG_NRF1_CIS: Attagene CIS-FACTORIAL HepG2 Assay for human Nuclear Respiratory Factor 1 (NRF1) Orphan Gene (AID 2282987); conditions: HepG2 NRF1 cis-element reporter, Attagene multiplex; actives raise or lower the signal
Summary of the method: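 Measured: fluorescent reporter-specific RT-PCR products from transfected HepG2 cells, separated by capillary electrophoresis. Exposure lasted 24 h. Analysis used bidirectional curve fitting with DMSO as negative control.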

[6] = ATG_NFI_CIS: Attagene CIS-FACTORIAL HepG2 Assay for human Nuclear Factor I (NFI) (AID 2282989); conditions: HepG2 cis-regulatory reporter, NFI response element transcription; actives raise or lower the signal
Summary of the method: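 Read-out: reporter mRNA via RT-PCR plus capillary electrophoresis with fluorescence detection. Transiently transfected HepG2 (endogenous TF activity on cis promoters), 24 h compound exposure; gain or loss of signal fitted against DMSO.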

[7] = target: Myc proto-oncogene protein (Homo sapiens) (UniProt P01106); assay: ATG_Myc_CIS: Attagene CIS-FACTORIAL HepG2 Assay for human Myelocytomatosis (Myc) Proto-Oncogene Transcription Factor (AID 2282990); conditions: HepG2, Attagene cis-reporter transcription factor activity; actives raise or lower the signal
Summary of the method: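 After 24 h chemical treatment of HepG2 cells carrying multiplexed cis-regulated reporter constructs, reporter transcripts quantified by RT-PCR and capillary electrophoresis of fluorescent fragments. Gain or loss fitted against DMSO baseline.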

[8] = ATG_NF_kB_CIS: Attagene CIS-FACTORIAL HepG2 Assay for human Nuclear Factor Kappa B (NF-kB) (AID 2282991); conditions: HepG2 Attagene cis-factorial NF-kB reporter mRNA; actives raise or lower the signal
Summary of the method: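 Fluorescence of labelled RT-PCR products separated by capillary electrophoresis gives reporter mRNA levels from transfected HepG2 cells exposed 24 h; values are fitted in both directions relative to DMSO.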

[9] = ATG_NRF2_ARE_CIS: Attagene CIS-FACTORIAL HepG2 Assay for human Nuclear Factor Erythroid 2 Related Factor 2 (NFR2) response to Antioxidant Response Elements (ARE) (AID 2282992); conditions: HepG2 Attagene ARE/NRF2 reporter, transcription factor activity; actives raise or lower the signal
Summary of the method: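 HepG2 cells transiently transfected with multiplexed cis-regulated reporter transcription units measure endogenous transcription factor activity. Reporter mRNA at 24 h is quantified by RT-PCR, fluorescent labelling and capillary electrophoresis, with bidirectional fitting relative to DMSO.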

[10] = ATG_Oct_MLP_CIS: Attagene CIS-FACTORIAL HepG2 Assay for human Octamer-Binding Transcription Factor (Oct) (AID 2282993); conditions: HepG2 Attagene cis-factorial Oct reporter, mRNA; actives raise or lower the signal
Summary of the method: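 Read-out: reporter mRNA via RT-PCR plus capillary electrophoresis of 6-FAM-labelled fragments. Transiently transfected HepG2, 24 h exposure, endogenous TF activity on cis elements. Gain or loss of signal fitted relative to DMSO.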

[11] = target: Cellular tumor antigen p53 (Homo sapiens) (UniProt P04637); assay: ATG_p53_CIS: Attagene CIS-FACTORIAL HepG2 Assay for human p53 Transcription Factor (AID 2282994); conditions: HepG2 p53 cis-element reporter, Attagene mRNA; actives raise or lower the signal
Summary of the method: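 HepG2 cells transiently transfected with multiplexed cis-regulated reporter transcription units read endogenous TF activity. After 24 h compound exposure, reporter mRNA was quantified by RT-PCR, fluorescent labelling, HpaI digestion and capillary electrophoresis; bidirectional fits versus DMSO baseline.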

[12] = target: Oxysterols receptor LXR-beta (Homo sapiens) (UniProt P55055); assay: ATG_LXRb_TRANS: Attagene TRANS-FACTORIAL HepG2 Assay for human Liver X Receptor beta (LXRb) (AID 2282981; active means hit-call score of the fitted dose curve at least 0.9, where 1 is the maximum); conditions: HepG2 Attagene TRANS GAL4-LXRb reporter, mRNA
Summary of the method: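 Cells: HepG2, transiently transfected with GAL4-UAS reporter units plus LXRb-Gal4 fusion. Treatment: 24 h. Detection: reporter mRNA by RT-PCR, 6-FAM labelling, HpaI digestion, capillary electrophoresis.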

[13] = target: Transcriptional activator Myb (Homo sapiens) (UniProt P10242); assay: ATG_Myb_CIS: Attagene CIS-FACTORIAL HepG2 Assay for human Myeloblastosis (Myb) Proto-Oncogene Transcription Factor (AID 2282986); conditions: HepG2 Attagene CIS-FACTORIAL Myb reporter transcription; actives raise or lower the signal
Summary of the method: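 After 24 h of compound dosing, total RNA from transfected HepG2 cells is reverse-transcribed and the reporter sequences amplified, labeled and separated by capillary electrophoresis. Values come from bidirectional fitting against DMSO.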

[14] = BSK_3C_TissueFactor: BioMAP Diversity Plus: 3C Assay for Tissue Factor Biomarker Activity (AID 2282997); conditions: BioMAP 3C HUVEC, tissue factor biomarker readout; actives raise or lower the signal
Summary of the method: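 ELISA read-out of Tissue Factor levels on human umbilical vein endothelium collected 24 h after chemical dosing. Gain or loss of signal was fitted relative to DMSO.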

[15] = BSK_3C_uPAR: BioMAP Diversity Plus: 3C Assay for Urokinase-type plasminogen activator receptor (uPAR) Biomarker Activity (AID 2282998); conditions: BioMAP 3C HUVEC, uPAR biomarker ELISA; actives raise or lower the signal
Summary of the method: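 HUVEC primary cells; 24 h post-dose; uPAR by ELISA; gain or loss of signal fitted bidirectionally vs DMSO baseline.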

[16] = BSK_3C_VCAM1: BioMAP Diversity Plus: 3C Assay for Vascular cell adhesion molecule 1 (VCAM1) Biomarker Activity (AID 2282999); conditions: BioMAP 3C HUVEC, VCAM1 ELISA, cytokine-stimulated; actives raise or lower the signal
Summary of the method: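 Endothelial cells from human umbilical vein are treated with test chemical. At 24 h, VCAM-1 is measured by ELISA, and responses in either direction are fitted relative to DMSO.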

[17] = BSK_4H_Eotaxin3: BioMAP Diversity Plus: 4H Assay for Eotaxin 3 Biomarker Activity (AID 2283000); conditions: primary human endothelial cells (HUVEC); actives raise or lower the signal
Summary of the method: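 Chemicals were added to human umbilical vein endothelium cultures, and Eotaxin-3 was quantified by ELISA at 24 h. Values were derived by bidirectional fitting with DMSO serving as negative control and activity baseline.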

[18] = target: Nuclear receptor subfamily 4 group A member 2 (Homo sapiens) (UniProt P43354); assay: ATG_NURR1_TRANS: Attagene TRANS-FACTORIAL HepG2 Assay for human Nuclear Receptor Related Protein 1 (NURR1) (AID 2282985; active means hit-call score of the fitted dose curve at least 0.9, where 1 is the maximum); conditions: HepG2 Attagene TRANS reporter, mRNA readout
Summary of the method: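 Cells: HepG2, transiently transfected. Exposure: 24 h. Detection: fluorescence of labelled RT-PCR products separated by capillary electrophoresis; upward fit versus DMSO.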

Measured: AC50

Oxysterols receptor LXR-alpha (Homo sapiens), sequence (Q13133 whole entry, looked up, the tested form may be a part): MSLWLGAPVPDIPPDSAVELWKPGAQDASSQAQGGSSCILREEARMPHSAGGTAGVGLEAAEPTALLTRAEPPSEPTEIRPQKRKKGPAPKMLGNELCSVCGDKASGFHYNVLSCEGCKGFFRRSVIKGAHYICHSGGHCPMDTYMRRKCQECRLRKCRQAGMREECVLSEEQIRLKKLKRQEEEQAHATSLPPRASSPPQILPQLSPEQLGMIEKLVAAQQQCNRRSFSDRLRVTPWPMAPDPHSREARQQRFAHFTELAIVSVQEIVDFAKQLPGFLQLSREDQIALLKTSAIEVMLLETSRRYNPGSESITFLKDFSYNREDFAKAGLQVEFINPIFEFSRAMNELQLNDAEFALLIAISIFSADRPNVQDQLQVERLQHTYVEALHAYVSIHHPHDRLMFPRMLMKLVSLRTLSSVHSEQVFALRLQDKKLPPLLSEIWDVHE
Hepatocyte nuclear factor 4-alpha (Homo sapiens), sequence (P41235 whole entry, looked up): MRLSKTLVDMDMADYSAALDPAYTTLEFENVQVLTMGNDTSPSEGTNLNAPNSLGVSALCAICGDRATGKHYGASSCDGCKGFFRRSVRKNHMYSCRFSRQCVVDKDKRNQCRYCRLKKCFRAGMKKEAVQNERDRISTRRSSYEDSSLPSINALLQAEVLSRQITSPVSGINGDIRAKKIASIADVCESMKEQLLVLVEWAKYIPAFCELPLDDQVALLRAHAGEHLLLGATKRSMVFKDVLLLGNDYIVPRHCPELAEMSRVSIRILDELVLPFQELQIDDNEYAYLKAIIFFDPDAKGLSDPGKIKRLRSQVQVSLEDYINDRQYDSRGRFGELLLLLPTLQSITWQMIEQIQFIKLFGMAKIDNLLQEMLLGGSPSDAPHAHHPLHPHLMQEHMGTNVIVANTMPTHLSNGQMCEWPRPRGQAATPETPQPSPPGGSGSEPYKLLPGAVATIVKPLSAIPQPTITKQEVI
Cellular tumor antigen p53 (Homo sapiens), sequence (P04637 whole entry, looked up): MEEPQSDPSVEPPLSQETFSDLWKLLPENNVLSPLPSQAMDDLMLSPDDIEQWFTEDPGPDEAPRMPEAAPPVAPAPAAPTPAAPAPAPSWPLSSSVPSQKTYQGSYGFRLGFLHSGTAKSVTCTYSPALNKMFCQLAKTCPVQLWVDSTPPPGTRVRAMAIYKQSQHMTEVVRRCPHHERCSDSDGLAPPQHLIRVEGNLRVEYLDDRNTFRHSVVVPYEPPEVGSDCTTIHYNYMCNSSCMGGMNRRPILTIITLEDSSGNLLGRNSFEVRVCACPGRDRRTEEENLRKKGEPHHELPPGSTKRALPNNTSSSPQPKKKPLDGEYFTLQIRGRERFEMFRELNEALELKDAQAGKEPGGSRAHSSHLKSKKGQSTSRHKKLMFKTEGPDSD
Transcriptional activator Myb (Homo sapiens), sequence (P10242 whole entry, looked up): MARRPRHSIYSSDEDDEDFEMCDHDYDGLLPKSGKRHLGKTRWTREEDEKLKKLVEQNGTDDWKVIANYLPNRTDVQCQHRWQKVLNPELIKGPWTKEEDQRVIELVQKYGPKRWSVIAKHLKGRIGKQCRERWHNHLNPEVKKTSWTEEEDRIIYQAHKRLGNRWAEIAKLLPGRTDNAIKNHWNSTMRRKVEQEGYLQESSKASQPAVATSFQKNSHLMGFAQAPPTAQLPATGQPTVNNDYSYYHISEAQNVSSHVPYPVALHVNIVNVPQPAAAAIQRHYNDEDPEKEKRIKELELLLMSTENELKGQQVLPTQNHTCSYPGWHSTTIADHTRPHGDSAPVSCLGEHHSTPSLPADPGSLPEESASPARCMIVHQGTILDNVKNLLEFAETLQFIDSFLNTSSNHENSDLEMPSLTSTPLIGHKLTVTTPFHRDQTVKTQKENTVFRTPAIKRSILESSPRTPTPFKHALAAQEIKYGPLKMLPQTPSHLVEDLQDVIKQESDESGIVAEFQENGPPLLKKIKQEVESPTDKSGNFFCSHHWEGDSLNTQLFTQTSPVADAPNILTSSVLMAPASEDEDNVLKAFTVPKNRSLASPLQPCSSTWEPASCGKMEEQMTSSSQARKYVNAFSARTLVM
Nuclear respiratory factor 1 (Homo sapiens), sequence (Q16656 whole entry, looked up): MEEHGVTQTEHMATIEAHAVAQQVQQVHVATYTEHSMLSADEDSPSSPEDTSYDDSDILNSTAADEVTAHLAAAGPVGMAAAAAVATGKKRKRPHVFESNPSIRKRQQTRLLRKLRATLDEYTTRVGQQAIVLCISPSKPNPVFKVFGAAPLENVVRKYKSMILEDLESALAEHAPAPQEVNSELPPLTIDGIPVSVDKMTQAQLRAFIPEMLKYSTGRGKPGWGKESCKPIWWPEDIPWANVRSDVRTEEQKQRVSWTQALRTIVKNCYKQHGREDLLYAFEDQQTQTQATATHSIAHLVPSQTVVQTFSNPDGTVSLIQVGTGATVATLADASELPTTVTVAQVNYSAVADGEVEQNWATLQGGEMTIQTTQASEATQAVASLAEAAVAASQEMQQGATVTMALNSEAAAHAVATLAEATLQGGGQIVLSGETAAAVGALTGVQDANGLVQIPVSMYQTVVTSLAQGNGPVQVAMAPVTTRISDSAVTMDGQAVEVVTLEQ
Nuclear receptor subfamily 4 group A member 2 (Homo sapiens), sequence (P43354 whole entry, looked up): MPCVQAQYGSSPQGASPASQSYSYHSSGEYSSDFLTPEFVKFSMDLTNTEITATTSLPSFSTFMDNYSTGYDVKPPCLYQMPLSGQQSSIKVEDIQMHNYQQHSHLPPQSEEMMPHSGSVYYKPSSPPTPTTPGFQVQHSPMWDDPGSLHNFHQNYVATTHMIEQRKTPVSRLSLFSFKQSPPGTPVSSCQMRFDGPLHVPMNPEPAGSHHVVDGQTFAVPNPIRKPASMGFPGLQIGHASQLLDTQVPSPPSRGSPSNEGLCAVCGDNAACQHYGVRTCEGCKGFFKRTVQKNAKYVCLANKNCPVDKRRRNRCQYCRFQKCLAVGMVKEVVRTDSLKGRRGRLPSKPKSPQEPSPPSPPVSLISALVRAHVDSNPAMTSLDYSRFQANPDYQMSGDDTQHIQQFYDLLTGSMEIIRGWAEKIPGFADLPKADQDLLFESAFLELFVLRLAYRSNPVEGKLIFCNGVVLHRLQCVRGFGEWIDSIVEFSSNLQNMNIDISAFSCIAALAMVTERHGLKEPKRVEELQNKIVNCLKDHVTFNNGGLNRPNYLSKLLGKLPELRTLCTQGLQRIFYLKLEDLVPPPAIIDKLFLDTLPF
Myc proto-oncogene protein (Homo sapiens), sequence (P01106 whole entry, looked up, the tested form may be a part): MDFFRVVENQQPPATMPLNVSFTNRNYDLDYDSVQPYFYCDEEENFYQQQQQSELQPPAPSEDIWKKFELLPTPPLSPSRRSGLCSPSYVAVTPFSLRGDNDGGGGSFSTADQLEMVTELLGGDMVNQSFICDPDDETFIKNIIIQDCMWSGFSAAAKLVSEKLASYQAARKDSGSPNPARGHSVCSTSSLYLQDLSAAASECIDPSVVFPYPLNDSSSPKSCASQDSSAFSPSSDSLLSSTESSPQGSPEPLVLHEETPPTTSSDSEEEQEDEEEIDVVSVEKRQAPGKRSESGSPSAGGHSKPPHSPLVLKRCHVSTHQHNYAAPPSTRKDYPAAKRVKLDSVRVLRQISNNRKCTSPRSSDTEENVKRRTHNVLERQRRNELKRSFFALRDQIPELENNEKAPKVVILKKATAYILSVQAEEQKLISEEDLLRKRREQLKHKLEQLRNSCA
Oxysterols receptor LXR-beta (Homo sapiens), sequence (P55055 whole entry, looked up, the tested form may be a part): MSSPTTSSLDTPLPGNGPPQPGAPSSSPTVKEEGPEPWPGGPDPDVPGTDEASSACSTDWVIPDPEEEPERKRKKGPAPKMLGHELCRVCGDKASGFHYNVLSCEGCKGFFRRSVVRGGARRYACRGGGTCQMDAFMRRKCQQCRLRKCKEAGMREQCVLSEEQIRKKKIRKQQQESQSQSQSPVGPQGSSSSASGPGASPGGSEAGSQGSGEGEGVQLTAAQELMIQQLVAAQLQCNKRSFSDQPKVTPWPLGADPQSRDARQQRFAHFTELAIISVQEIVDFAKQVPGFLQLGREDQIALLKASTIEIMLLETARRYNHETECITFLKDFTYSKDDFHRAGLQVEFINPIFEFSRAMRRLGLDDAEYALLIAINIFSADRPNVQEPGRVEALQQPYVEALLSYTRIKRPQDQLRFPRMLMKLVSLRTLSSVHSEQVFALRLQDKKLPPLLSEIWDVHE

C=CC(=O)OCCOCCOCC
inactive: [1] | [2] | [3] | [4] | [5] | [6] | [7] | [10] | [11]
active: [8] 9.52 µM | [9] 26 µM

C=C(C)C(=O)O[C@H]1C[C@@H]2CC[C@@]1(C)C2(C)C
inactive: [12] | [4] | [13] | [5] | [6] | [7] | [8] | [10]
active: [1] 27.5 µM | [9] 72.1 µM | [11] 145 µM | [14] 12.2 µM | [15] 13.5 µM | [16] 26.6 µM | [17] 9.05 µM

CC(C)[C@H]1CC[C@@H](C)CC1=O
inactive: [1] | [2] | [3] | [4] | [18] | [13] | [5] | [7] | [9] | [10] | [11]

CC(C)(C)c1cc(CCC(=O)NN)cc(C(C)(C)C)c1O
inactive: [1] | [12] | [5] | [6] | [7] | [8] | [9] | [10] | [11]

CCCCCCCCCC=O
inactive: [1] | [3] | [18] | [13] | [5] | [6] | [7] | [9] | [10] | [11] | [14] | [15] | [16] | [17]

CCCCCCCCCCCCN(CCCCCCCCCCCC)CCCCCCCCCCCC
inactive: [1] | [12] | [3] | [13] | [5] | [7] | [8] | [9] | [10] | [11]

CCCCC[Si](OCC)(OCC)OCC
inactive: [1] | [12] | [3] | [13] | [5] | [6] | [7] | [8] | [9] | [10]

CSc1nc(NC2CC2)nc(NC(C)(C)C)n1
inactive: [1] | [12] | [3] | [4] | [13] | [5] | [6] | [7] | [8] | [10] | [11]
active: [9] 12.1 µM

CCOC(=O)c1ccccc1OC
inactive: [1] | [12] | [3] | [4] | [5] | [6] | [7] | [8] | [9] | [10]

C=O
inactive: [1] | [2] | [4] | [13] | [5] | [6] | [7] | [8] | [9] | [10]

Clc1nc(C(Cl)(Cl)Cl)c(Cl)c(Cl)c1Cl
active: [6] 52.4 µM | [9] 27.6 µM
inactive: [1] | [2] | [3] | [13] | [5] | [7] | [8] | [10] | [11]

C=C(C)C(=O)Nc1ccc(Cl)c(Cl)c1
inactive: [1] | [12] | [3] | [13] | [5] | [6] | [7] | [8] | [11]
active: [18] 69.8 µM | [9] 13.6 µM | [10] 26.5 µM

Cc1ccc(O)c(C(C)(C)C)c1
inactive: [1] | [12] | [4] | [5] | [6] | [11]
active: [13] 184 µM | [7] 79.5 µM | [8] 100 µM | [9] 25.2 µM | [10] 143 µM | [14] 36.7 µM | [15] 20 µM | [16] 30 µM | [17] 35 µM

CCCC1CCC(=O)O1 (centres undefined)
inactive: [1] | [3] | [18] | [13] | [5] | [6] | [7] | [8] | [9] | [10] | [11]

CC(C)C1CCC(O)CC1 (centres undefined)
inactive: [1] | [12] | [3] | [4] | [18] | [13] | [5] | [7] | [9] | [10] | [11]

NC(=O)NC1NC(=O)NC1=O (centres undefined)
inactive: [1] | [12] | [3] | [4] | [13] | [5] | [6] | [7] | [8] | [9] | [10] | [11]
